Only some compounds are listed: those with a hit (about 12% of all), similar ones and a draw of the others.
CHOP inhibitor: inhibitors of CHOP induction in ER stress response. inhibition, % at 10 µM. CHO-K1 CHOP-promoter luciferase, tunicamycin-induced, 15-18 h. AID 2732. 3.8% of 220,000 active;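 active means compounds that reduced the stress-induced luciferase reporter signal by more than about 70% of percent inhibition, limit read from the data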;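 further: 0% = tunicamycin plus vehicle and 100% = wells without tunicamycin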
Lmaj promast: reduces viability of Leishmania major promastigotes; inhibition, % at 10 µM; resazurin fluorescence viability; 9% of 200,000 active; AID 1063; in the data active means inhibition above about 50%;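 further: promastigotes grown with compound for 44 hours at 28 °C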
WT yeast gro inh: growth inhibition of WT yeast, mitochondrial fusion screen | inhibition, % at 10 µM | 2.1% of 190,000 active | mitochondrial fusion phenotypic screen, WT strain; in the data active means inhibition above about 58%; tested in S. cerevisiae
Arbovirus inh: blocks arbovirus infection. arbovirus infection cell-based antiviral screen. inhibition, % at 10 µM. 0.37% of 200,000 active. AID 1251; in the data active means inhibition above about 30%
The depositor's hits bear a star; · = no result given.

SMILES	CHOP inhibitor	Lmaj promast	WT yeast gro inh	Arbovirus inh
O=C(NC(=S)Nc1cccc(Cl)c1N1CCCCC1)c1cccs1	-1.8	25.7	44.2	-25.1
O=S(=O)(c1ccc(Cl)cc1)N1CCN(C2CCCCCC2)CC1	-19.9	89.7*	16.6	-3.5
O=C(CCCn1cnc([N+](=O)[O-])n1)Nc1cc(Cl)ccc1O	-2.8	71.6*	-10.8	-6.4
Cc1cccc(C)c1NC(=O)CNCC(=O)N(C)C	7.8	-10.5	-17.7	0.7
CC(NC(=O)CCc1nnc(CCCc2ccccc2)o1)c1ccccc1 (stereo not given)	7.6	76.3*	-0.7	6.7
O=S(=O)(c1cc(Cl)ccc1Br)N1CCCCC1	55.1	3.7	13.9	7.4
O=C(N/N=C/c1cc2c(cc1Br)OCO2)c1c[nH]c2ccccc12	0.9	80.0*	-23.1	-7.7
CCCCCn1c(CN2CCN(c3cc(Cl)ccc3C)CC2)nc2c1c(=O)[nH]c(=O)n2C	66.7	35.1	65.5*	1.2
CCCN1CCN(S(=O)(=O)c2ccc(OC)c(Br)c2)CC1	-9.8	96.0*	1.6	4.0
Cc1cccc(NC(=S)N/N=C/c2c[nH]c3ccccc23)c1	91.1*	29.1	75.7	-34.2
O=C(CCc1nc(-c2ccccc2F)no1)NC1CCN(Cc2ccccc2)CC1	-2.9	-0.6	11.5	15.2
O=C(Cc1c[nH]c2ccccc12)Nc1ccccc1N1CCOCC1	26.5	8.6	-6.9	-2.2
Cc1ccccc1NS(=O)(=O)c1cc(S(C)(=O)=O)ccc1C	33.1	54.1*	-11.1	0.9
S=C1NC[C@H](c2ccccc2)N1CC1CCCCC1	2.4	7.7	63.5	10.8
COc1ccc2cc(C3CC(c4ccco4)=NN3C(=O)CCC(=O)O)c(Cl)nc2c1 (stereo not given)	-30.1	-8.0	5.6	-1.6
CCNc1nc(-c2ccc(Cl)cc2)cs1	8.8	-6.3	18.9	5.3
Clc1ccc(OCc2nc(-c3ccncc3)no2)c(Cl)c1	82.7*	23.9	35.1	-11.6
O=C(CN1CCN(c2ccccc2F)CC1)Nc1ccc2c(c1)CCC2	47.5	63.9*	2.8	3.9
O=C(O)c1cn(C2CC2)c2cc(N3CCN(S(=O)(=O)c4ccc5c(c4)OCCO5)CC3)c(F)cc2c1=O	62.4	8.2	-11.2	2.2
CCCc1[nH]nc2c1C(/C(C)=C/c1ccccc1)C(C#N)=C(N)O2 (stereo not given)	70.5*	17.8	14.1	-0.3
Cc1ccc(OCCCC(=O)Nc2ccc(Br)cc2)cc1	74.2*	-7.2	-5.1	2.0
N#C/C(=C\c1ccc(N2CCCCC2)c([N+](=O)[O-])c1)c1nn(-c2ccccc2)c(N)c1C#N	23.1	98.8*	8.1	1.4
Cc1ccc2c(c1)SC1=NC(c3ccccc3)(C(F)(F)F)NC(=O)N12 (stereo not given)	70.5*	0.9	36.7	0.3
CCn1c2ccccc2c2cc(NC(=O)c3ccc(Br)o3)ccc21	31.0	-4.3	17.8	-2.6
O=c1oc2ccccc2nc1/C=C(\O)c1ccccc1	17.5	·	·	·
SMILES	CHOP inhibitor	Lmaj promast	WT yeast gro inh	Arbovirus inh
CC(C(=O)N1CCOCCOCCOCCOCCOCC1)N1C(=O)c2ccccc2C1=O (stereo not given)	14.1	-5.8	-4.4	2.7
Cc1ccc(NC(=S)Nc2nc(CC(=O)Nc3ccccc3)cs2)cc1	50.1	6.1	0.0	7.0
Cc1ccc(Nc2nc(-c3ccc(S(=O)(=O)N4CCOCC4)cc3)cs2)cc1Cl	88.4*	29.3	-5.0	-34.8
COCC(C)n1c(C)cc(C(=O)CSc2nnnn2-c2ccc(O)cc2)c1C (stereo not given)	18.7	73.0*	-0.9	0.4
CN(C)CCCNC(=O)c1cc(Br)ccc1O	8.7	·	·	·
CC(C)COP(=O)(OCC(C)C)C(O)c1ccc(N(C)C)cc1 (stereo not given)	11.7	·	·	·
CCC1=C(OC(=O)N(CC)CC)N2C(=O)OC(=NCCc3c[nH]c4ccccc34)[C@]2(C)[C@H]2C1=CC[C@H]1C(=O)N(CC(=O)OC)C(=O)[C@H]12	2.3	·	·	·
CC(C)(O)C#Cc1ccc(CN2CCN(C3CCCCC3)C(CCO)C2)cc1 (stereo not given)	-3.4	-0.9	1.8	2.1
Cc1sc(NC(=O)c2ccco2)c(C(c2cccnc2)N2CCN(c3ccc(F)cc3)CC2)c1C (stereo not given)	·	80.0*	55.9	-2.7
COc1ccc(Nc2ccccc2N)cc1	-33.2	92.1*	26.3	-3.6
O=[N+]([O-])c1ccc(/C=C/c2ccc3cccc([N+](=O)[O-])c3n2)cc1	7.8	51.0*	-5.9	-9.8
Cc1ccc(S(=O)(=O)Nc2ccc(-c3csc(-c4ccccc4)n3)cc2)cc1	94.2*	4.1	32.6	-40.5
C=CCNC(=S)Nc1cccc2[nH]ncc12	4.7	7.5	-1.5	8.2
